CYP2C9 inhib: inhibitors of human CYP2C9 | hit rate 20% among 96,000 | CYP2C9 Supersomes, luciferin-H conversion, luminescence | inhibition, % at 5 µM | P11712;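 active means blocking of liver enzyme CYP2C9 beyond about 50% at 5 µM, limit read from the data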
CYP2C9 act: CYP2C9 (human) activation | P11712 | recombinant CYP2C9, luciferin-H conversion, luminescence; stronger effect = higher value; factor 1 = untreated enzyme, 0 = blocked | activation factor at 5 µM | hit rate 1.4% among 96,000;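 active means activation factor of 2 or more for CYP2C9 at a 5 µM dose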;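 further: 0 = sulfaphenazole-blocked wells and 1 = vehicle-only wells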
Mac1 fbg inh: inhibitors of human CD11b/CD18 binding to fibrinogen | P05107+P11215 | K562 CD11b/CD18 adhesion to fibrinogen, ATPlite luminescence; Mn2+ added to activate the integrin | inhibition, % at 10 µM | hit rate 0.54% among 93,000;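 active means primary inhibition of 50% or more at 10 µM, then 40% or more on retest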
CYP2C19 activ: increases human CYP2C19 enzyme activity | 96,000 tested, under 10 active | AID 1025 | activation factor at 5 µM | recombinant CYP2C19, luciferin-H EGE luminescence; stronger effect = higher value; 0 = fully inhibited enzyme, 1 = untreated enzyme;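 active means activation factor of at least 2 at 5 µM in the primary screen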;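 further: 0 = wells with 2.5 mM tranylcypromine and 1 = vehicle-only wells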
CD11b adhes enh: enhancers of human CD11b/CD18 binding to fibrinogen; activation, % at 10 µM; P05107+P11215; K562 CD11b/CD18 adhesion to fibrinogen, ATPlite luminescence; hit rate 0.07% among 93,000;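 active means 10 µM primary screen giving 50% or more activity, confirmed by 40% or more on retest at that dose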
CYP2C19 inh: inhibitors of human CYP2C19; P33261; CYP2C19 Supersomes, luciferin-H EGE luminescence, 30 min; inhibition, % at 5 µM; hit rate 21% among 96,000;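 active means CYP2C19 inhibition above a set limit at 5 µM in the primary screen, cut at about 50% in these data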;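 further: plate controls were negative control wells for no effect and 2.5 mM tranylcypromine positive control for full effect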
Starred values were filed as active, the others as inactive; / = not tested or not shown. In the library only some 28% were active in any assay of this set; here they are far more common.

SMILES	CYP2C9 inhib	CYP2C9 act	Mac1 fbg inh	CYP2C19 activ	CD11b adhes enh	CYP2C19 inh
c1ccc(CNc2ccc3ccccc3n2)nc1	-13	1.1	15	0.2	0	75*
COc1ccc(CCn2c(-c3ccco3)nc3nc4ccccc4nc32)cc1	82*	0.2	37	0.2	20	83*
Cc1cc(C(=O)CSc2nnc(-c3ccco3)o2)c(C)n1Cc1ccco1	40	0.6	15	0.6	17	41
Cc1cc(C(F)(F)F)n(-c2nc(C(=O)N/N=C/c3ccc(F)cc3)cs2)n1	55*	0.4	/	0.8	/	19
Cc1cc(NC(=O)CSc2ccc3c(c2)OCCO3)no1	40	0.6	4	0.4	6	57*
O=C(OCc1nnc(-c2ccccc2)o1)c1ccc(S(=O)(=O)NCc2ccco2)cc1	70*	0.3	/	0.9	/	8
CCN(CC)C(=O)CCc1nc2sc3c(c2c(=O)[nH]1)CCCC3	47	0.5	-7	0.4	-4	65*
Cc1ccc(S(=O)(=O)NC(CC(C)C)C(=O)Nc2nccs2)cc1 (stereo unspecified)	81*	0.2	-4	0.6	-2	43
CC(=O)c1coc2ccc(OCCN3CCCCC3)cc12	-8	1.1	-16	1.2	-3	-15
CC(NC(=O)CN1CCc2ccccc21)c1ccccc1 (stereo unspecified)	/	/	2	/	-2	/
Cc1ccc(CNc2nc(C)nc3sc4c(c23)CCC4)cc1	43	0.6	-9	0.9	2	9
COc1ccc(-n2nnnc2SCC(=O)Nc2nnc(C)s2)cc1	54*	0.5	-39	0.8	4	16
CC(C)c1ccc(OCC(=O)NC(=S)Nc2ccc3c4c(cccc24)CC3)cc1	-25	1.3	-4	1	-5	-4
O=c1cc(N2CCCCC2)c(-c2ccccc2)nn1Cc1cccc(Cl)c1	20	0.8	/	0.7	/	27
O=C1C2C3C=CC(C3)C2C(=O)N1CCc1ccccc1 (stereo unspecified)	35	0.7	-52	0.1	-5	90*
COc1ccc(N(C(=O)c2ccco2)S(=O)(=O)c2cc(OC)ccc2OC)cc1	72*	0.3	-11	0.8	-2	25
Nc1cccc2c1C(=O)N(C(=O)c1cccc(S(=O)(=O)N3CCCC3)c1)C2=O	2	1	-10	1	-2	4
Cc1cc(NS(=O)(=O)c2ccc(NC(=O)C(c3ccccc3)c3ccccc3)cc2)no1	64*	0.4	12	0.9	-6	12
Cc1cc(C(=O)N2CCN(c3ncccn3)CC2)c2cc(F)ccc2n1	31	0.7	5	0.7	-1	32
COc1ccc(C(=O)c2nc3c(n2O)CCCC3)cc1OC	30	0.7	-26	0.9	-3	12
O=C(CN1C(=O)COc2ccccc21)NCc1ccc(C(=O)O)cc1	-1	1	10	1.1	1	-9
COc1cc(S(=O)(=O)NCC2CCCO2)c(OC)cc1Cl (stereo unspecified)	2	1	-12	0.3	5	66*
CCOc1cc(CNCCSc2nnnn2C)cc(Br)c1OCc1ccc(F)cc1	/	/	34	/	1	/
O=C(CN1CCC(NC(=O)Nc2ccccc2-c2ccccc2)CC1)NCc1ccco1	58*	0.4	1	0.5	2	46
N#Cc1c(NC(=O)CSc2nnc(-c3ccncc3)n2CC2CCCO2)sc2c1CCCC2 (stereo unspecified)	87*	0.1	1	0.3	1	69*
SMILES	CYP2C9 inhib	CYP2C9 act	Mac1 fbg inh	CYP2C19 activ	CD11b adhes enh	CYP2C19 inh
CCCCCCCc1c(C)nc(N2CCOCC2)[nH]c1=O	74*	0.3	-12	0.5	-1	51*
NC(=O)c1cc(Cl)cn(-c2ccccc2)c1=O	-26	1.3	-7	1.3	-4	-25
C=CCN(c1ccccc1)S(=O)(=O)c1ccc2c(c1)oc(=O)n2C	22	0.8	-15	0.1	-5	87*
O=C(COC(=O)Cc1ccc(S(=O)(=O)N2CCOCC2)s1)NCc1ccc(Cl)cc1	86*	0.1	-9	0.3	-2	73*
O=C(Nc1ccc(Oc2cccc3ccccc23)cc1)c1ccco1	-37	1.4	36	0.6	-4	40
CCc1ccc(Nc2oc(C)cc(=O)c2C(C)=O)cc1	12	0.9	3	1	-2	3
Cn1cnnc1Sc1cc(N2CCN(S(=O)(=O)c3ccc4ccccc4c3)CC2)ccc1[N+](=O)[O-]	/	/	-3	/	65	/

Screening results: PubChem BioAssay, Sanford-Burnham Center for Chemical Genomics
